Data on 95 molecules can be found in PubChem BioAssay AID1117319 (Southern Research Institute, 2015).

The inhibition is the drop in the measured response relative to a control, in per cent.

Structures are written as SMILES. Where “and” joins values, the source holds several entries; their conditions need not be identical. Equal entries are not always repeated. Among all 260,000 compounds or so, about 1,500 (0.58%) were called active. Not shown: some 5% with an inconclusive outcome. The list is a sample of the results. Results with a measured potency or affinity are listed apart. Values without a mark were called inactive.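 The calls were made as follows: active = inhibition above a set limit at one or more doses, reproduced on every date tested; inconclusive = results disagree between test dates, or hit never tested in dose response; inactive = the rest.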

This test addresses Virion infectivity factor (Human immunodeficiency virus type 1 group M subtype B (isolate BH10)) + Virion infectivity factor (Human immunodeficiency virus type 1 group M subtype B (isolate BRU/LAI)) + Virion infectivity factor (Human immunodeficiency virus type 1 group M subtype B (isolate PCV12)) + Virion infectivity factor (Human immunodeficiency virus type 1 group M subtype B (isolate HXB2)) + DNA dC->dU-editing enzyme APOBEC-3G (Homo sapiens) (UniProt P69720+P69721+P69722+P69723+Q9HC16). Nature of the test: HIV-1 Vif–A3G interaction blockers – biochemical, TR-FRET, GST-Vif 1-94, biotin-A3G peptide, dose response retest, primary screen (AID 1117319).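 Also: Vif residues 1-94 fused to GST binding biotinylated APOBEC3G peptide 110-148; 0% = full assay without inhibitor and 100% = GST in place of GST-Vif.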 The following applies: TR-FRET GST-Vif / biotin-A3G peptide binding; stronger effect = higher value. A general note: TR-FRET usually uses a lanthanide donor and a delayed reading to cut background.
For the molecule `NNC(=O)C1CC1c1ccc(Cl)cc1` (stereo not given), the inhibition is -1.47%. Then `CC(C)NC(=O)C1CCN(C2CCN(Cc3nc(C(C)C)cs3)CC2)CC1`, with 10.5%; and `CC(=O)C(Sc1nc(NC(C)(C)C)nc(N(C)C)n1)C(C)=O`, with -1.75%; and `O=C(CCNS(=O)(=O)c1ccc(Br)s1)Nc1ccc(Cl)cc1`, with -2.43%. As to `CCOC(=O)c1ccc(CC(=O)c2oc3cc(O)ccc3c2C)o1`, the inhibition was 29.3%. In the case of `COC(=O)c1ccc(CC(=O)c2ccc(O)cc2O)o1`, the inhibition is 21.4%. In the case of `Cc1cc(O)cc(O)c1C(=O)Cc1ccccc1`, the inhibition is 31%. In the case of `CCOC(=O)c1ccc(CC(=O)c2ccc(O)cc2O)o1`, the inhibition is 16.6%. For the molecule `Cc1onc(-c2c(Cl)cccc2Cl)c1C(N)=O`, the inhibition was 3.21%. In the case of `Cc1nnc(-c2cccc(Br)c2)c2cn(-c3ccc(Br)cc3)nc12`, the inhibition is -35.9%. Then `CC(C)Oc1cc(NC(=O)CS(=O)(=O)CC(=O)N(C)C)c(Cl)cc1Cl`, with 4.46%; and `O=C(COc1ccc2c(c1)CCC2)NCc1ccccc1`, with 6.52%; and `COc1ccccc1CNC(=O)COc1ccc2c(c1)CCC2`, with -14.6%. Take `COc1cccc(COC(=O)C2CC(=O)N(Cc3ccccc3)C2)c1OC` (stereo not given): the inhibition is 4.65%.

Take `CCOc1ccc(NC(=O)NCCCn2c(C)nc3cc(C)c(C)cc32)cc1`: the inhibition was 3.24%. `Cc1cc2nc(C)n(CCCNC(=O)Nc3ccc(C#N)cc3)c2cc1C`: the inhibition was -0.77%. In the case of `CCCCSc1nnc(CCCCCNC(=O)OC(C)(C)C)o1`, the inhibition was 1.82%. With `CN(C)S(=O)(=O)c1ccc(C(=O)OCC(=O)Nc2ccc(OC(F)F)cc2)cc1`, the inhibition is -3.03%. In the case of `NC(=O)CCc1c[nH]c2ccccc12`, the inhibition is 14.6%.

Take `NNC(=O)CCc1c[nH]c2ccccc12`: the inhibition is 1.22%.

With `O=C(NC(=O)c1cccc(F)c1)Nc1nc(-c2ccc(F)cc2)cc(C(F)(F)F)n1`, the inhibition was 0.6%. As to `Cc1nc([N+](=O)[O-])cn1CC(=O)c1ccc(F)cc1`, the inhibition is -8.97%.

As for `CCn1c(SCC(=O)N2CCCc3ccccc32)nc2ccccc2c1=O`, the inhibition is -1.92%. On to `CN(C(=O)c1ccccc1C(=O)OCC(=O)Nc1ccccc1)c1ccccc1`, for which the inhibition was -8.92%. Turning to `O=C(CCNS(=O)(=O)c1ccc(Br)s1)NCc1ccc2c(c1)OCO2`, the inhibition is -6.46%. Turning to `CCO[C@@H]1OC(C(=O)NCc2ccccc2)=C[C@H](c2coc3ccccc3c2=O)[C@H]1CCCO`, the inhibition is 6.31%.

As for `Cc1cc(C)c(C(=O)/C=C/c2cccs2)c(=O)[nH]1`, the inhibition was 1.47%. `Cc1ccc(/C=C/C(=O)c2c(C)cc(C)[nH]c2=O)cc1`: the inhibition is -2.58%. As to `CCn1c(O)c(N=Nc2ccc(Cl)c(C(=O)O)c2)c2ccccc21`, the inhibition was 16%. As for `O/N=C/c1nc2cc(Cl)ccc2o1`, the inhibition was 4.03%. With `CC(=O)N(C1=C(N2CCOCC2)C(=O)c2ccccc2C1=O)c1ccc(C(=O)O)cc1`, the inhibition is 14.4%. For `CC(=O)N(C1=C(N)C(=O)c2ccccc2C1=O)c1ccccc1`, the inhibition is 4.9%. As to `COC(=O)c1[nH]c2c(c1C)C(=O)CC(c1ccc(OC)c(OC)c1)C2` (stereo not given), the inhibition was -9.19%.

For `C=CC[C@@H](CC(=O)N[C@H](CO)Cc1ccccc1)C(=O)N[C@@H](COC(=O)[C@@H](CC=C)CC(=O)OC(C)(C)C)Cc1ccccc1`, the inhibition was -0.04%. Take `CC1=C(C(=O)Nc2ccccc2)C(c2ccc(N(C)C)cc2)NC(=O)N1` (stereo not given): the inhibition is 8.56%. Then `CC1=C(C(=O)Nc2ccc(C)cc2)C(c2ccc(N(C)C)cc2)NC(=O)N1` (stereo not given), with -2.24% and 24.2%; and `O=C(NC(C(=O)N/N=C/c1cccc2ccccc12)c1n[nH]c(=O)c2ccccc12)c1ccccc1` (stereo not given), with 4.11%. In the case of `O=[N+]([O-])c1ccc(NN=Cc2ccccc2O)nc1`, the inhibition is 7.07%. Then `O=C(O)Cc1ccccc1C(=O)O`, with 0.17%; and `O=C(O)Cc1c(O)ccc2ccccc12`, with 3.01%; and `O=C(N/N=C1\CCCc2ccccc21)c1cccc([N+](=O)[O-])c1`, with 3.37%.

For the molecule `COC(=O)CCN(C(=O)c1ccc(N2CCCCC2)c([N+](=O)[O-])c1)c1ccccn1`, the inhibition is -7.46%.

Take `COc1ccc(C(=O)NNC(=O)c2ccc(C)cc2)cc1S(=O)(=O)N1CCCC1`: the inhibition was -1.1%. Then `CCCCCC(=O)N1C[C@H](n2cc(C3CC3)nn2)[C@@H](O)C[C@@H]1c1ccc(C)cc1`, with -2.78%; and `COc1ccc(C(=O)n2nc(-c3ccccc3)nc2N)cc1OC`, with -0.61% and -0.84%; and `COc1ccccc1C(=O)n1nc(-c2ccc(Cl)cc2)nc1N`, with 20.4%.

With `Cc1occc1C(=O)N(C)CC1CCCN(CCc2ccccc2F)C1` (stereo not given), the inhibition is 7.6%. On to `O=C1/C(=C/c2ccco2)CCC1C1CCCC1` (stereo not given), for which the inhibition was 25.4%.

Take `O=C1/C(=C\c2ccccc2)CCC/C1=C/c1ccccc1`: the inhibition was -1.78%. Turning to `NC(=N\N=Cc1ccco1)/C(N)=N/N=Cc1ccco1`, the inhibition was 27.4%. As for `O=C1C(=Cc2ccco2)CCC1=Cc1ccco1`, the inhibition was -4.11%. With `COc1ccc2c(c1)CC/C(=C/c1ccco1)C2=O`, the inhibition was 26.2%.

For the molecule `O/N=C1\CCCC\C1=C/c1ccccc1`, the inhibition is 5.14%.

Take `Cc1ccccc1C(=O)NC1CCS(=O)(=O)C1` (stereo not given): the inhibition is -1.4%.

As to `CCc1ccc(CN(C)Cc2nc(Cc3ccc(OC)c(OC)c3)no2)nc1`, the inhibition is -3.31%. In the case of `COc1ccc(OC)c(NC(=O)CCN2CCN(c3ccccc3F)CC2)c1`, the inhibition is 25.7%.

On to `Nc1nc(CN2CCCCCC2)nc(Nc2ccc(F)cc2)n1`, for which the inhibition is -3.7%. As to `Cc1ccc(S(=O)(=O)CCC(=O)NCCc2ccccc2)cc1`, the inhibition was 1.3%. Regarding `COc1ccc(S(=O)(=O)CCC(=O)NC2CCCCC2)cc1`, the inhibition was 23.2%.

For `Cc1ccc(S(=O)(=O)CCC(=O)NC2CCCCC2)cc1`, the inhibition is 3.12%. Consider `COc1ccc(S(=O)(=O)CCC(=O)NCCc2ccc(S(N)(=O)=O)cc2)cc1`, for which the inhibition is 12.3%. Turning to `Cc1ccc(CCNC(=O)CCS(=O)(=O)c2ccc(Br)cc2)cc1`, the inhibition is 28.3%. Consider `O=C(CCNS(=O)(=O)c1ccc(Br)cc1)NCCc1ccccc1`, for which the inhibition was -1.9%. For the molecule `CC(NS(=O)(=O)c1ccccc1)C(=O)Nc1ccc2c(c1)OCCO2` (stereo not given), the inhibition was 0.08%. As for `CC(=O)NCCn1c(SCc2ccccc2F)nc2ccccc2c1=O`, the inhibition was -4.55%. As for `O=C(CSc1nc2sc3c(c2c(=O)[nH]1)CCC3)NCCO`, the inhibition is -6.15%. Then `O=C(Cc1ccccc1)Nc1ccccc1C(=O)Nc1ccccc1`, with 9.21%. For `O=C(CC12CC3CC(CC(C3)C1)C2)NCc1ccccc1`, the inhibition is 0.11%.

On to `FC(F)(F)c1ccc2c(c1)NCC1CCCN21` (stereo not given), for which the inhibition was 32.5%.

In the case of `O=C1Nc2ccccc2N2CCCC12` (stereo not given), the inhibition is -3.06%. Consider `COc1ccc(CNC(=O)C(C)N(C)Cc2cccc(F)c2)cc1` (stereo not given), for which the inhibition is -5.46%. `CCNc1ccc(C(=O)NN=C2CCCC2)cc1[N+](=O)[O-]`: the inhibition was 4.6%. Then `Cc1ccc(C)c(NC(=O)CSc2nc3[nH]ncc3c(=O)[nH]2)c1`, with 8.18%; and `COc1cc(OC)c(-c2noc(C(=O)OC(C)(C)C)c2C(=O)OC(C)(C)C)c(OC)c1`, with -1.31%. `Cc1ccc(N2NC(=O)/C(=C\c3cc4c(cc3[N+](=O)[O-])OCO4)C2=O)cc1C`: the inhibition is 27.7%.

Consider `COc1ccccc1NC(=O)C(=O)N/N=C/c1ccc([N+](=O)[O-])s1`, for which the inhibition is -6.16%. Then `COc1cccc(N2C(=O)/C(=C\c3cccs3)NC2=S)c1`, with 7.97%; and `O=C1NC(=S)N/C1=C/c1cc2c(cc1[N+](=O)[O-])OCO2`, with -9.06%; and `O=C1N/C(=C/c2ccc(Br)s2)C(=O)N1c1ccccc1`, with -0.93%.

On to `COc1ccccc1N1C(=O)S/C(=C\c2ccc(C)s2)C1=O`, for which the inhibition is -7.12%.

On to `COc1cccc(/C=C2/C(=O)NN(c3ccccc3)C2=O)c1`, for which the inhibition was 0.84%. Take `O=C(/C=C/c1ccc([N+](=O)[O-])s1)N1CCN(c2ccccc2)CC1`: the inhibition is 2.14%. Take `CCOC(=O)C1=C(CC)Nc2ccccc2N=C1NC(=O)c1ccc(S(=O)(=O)N2CCOCC2)cc1`: the inhibition is -4.07%. Then `O=c1nc2n(c3ccc([N+](=O)[O-])cc13)CCCCC2`, with -7.12%; and `CCOC(=O)N1CCC(NC(=O)c2cc(S(=O)(=O)N3CCc4ccccc43)cn2C)CC1`, with -4.57%. In the case of `CCOC(=O)C1=C(C)N(C[C@@H]2CC[C@@H](Cc3ccc(-c4ccccc4)cc3)O2)C(=O)NC1c1ccc(SCc2ccco2)c([N+](=O)[O-])c1` (stereo not given in full), the inhibition was 30.7%. Turning to `Cc1nc2c(s1)sc1ccccc12`, the inhibition was -4.72%. Turning to `C=CC(=O)NC(C)(C)CCN1CCOCC1`, the inhibition is 0.07%. Then `CCc1cccc(C)c1NC(=O)CO/N=C(\N)CC(=O)NC1CCCCC1`, with -0.04%; and `O=C1C=CC(=Nc2ccc3c(c2)C(=O)c2ccccc2-3)O1`, with -2.81%; and `O=[N+]([O-])c1ccccc1C=NNc1ccccc1`, with -8.57%. As to `COc1ccc(CC(NC(C)=O)C(=O)NC2CCN(S(=O)(=O)c3ccccc3)CC2)c(OC)c1` (stereo not given), the inhibition was 3.28%.

Turning to `O=C(COC(=O)C12CC3CC(CC(Br)(C3)C1)C2)N1CCOCC1`, the inhibition is 4.7%. Then `Cc1cc(=O)oc2cc(OCC(=O)N3CCCc4ccccc43)ccc12`, with -3.74%; and `COCCCNc1nc2nonc2nc1N1CCC(C(C)N2CCOCC2)CC1` (stereo not given), with -10.9%.
